Measured values: PubChem BioAssay (NCI)
The panel holds about 79,000 compounds, 15% with a hit somewhere; the sample as a whole holds those more often. Activity calls are given as the source filed them. Cut-off read from the data, not from the text of the source: active = growth inhibition above about 70%; inactive = the rest.

How the values were obtained:
[1] = NCI Yeast Anticancer Drug Screen. Data for the rad50 strain (AID 155);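 note: 0% = growth of vehicle-only cultures of the same strain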; conditions: S. cerevisiae rad50 strain growth inhibition; at 50.0 µM; active compounds read high
Summary of the method: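 Relative growth inhibition (compound vs vehicle) was measured in yeast with a defined repair-gene alteration.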

[2] = NCI Yeast Anticancer Drug Screen. Data for the mec2-1 strain (AID 157); conditions: S. cerevisiae mec2-1 strain, at 50.0 µM, active compounds read high
Summary of the method: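 Readout is yeast growth inhibition, normalised to vehicle-treated controls, in the mec2-1 strain exposed to compound.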

[3] = NCI Yeast Anticancer Drug Screen. Data for the sgs1 mgt1 strain (AID 161);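 note: 0% = growth of cultures given vehicle only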; conditions: S. cerevisiae sgs1 mgt1 strain, at 50.0 µM, active compounds read high
Summary of the method: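 Growth of a repair-deficient yeast mutant was monitored after compound treatment and expressed as inhibition relative to vehicle-treated cultures.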

[4] = NCI Yeast Anticancer Drug Screen. Data for the cln2 rad14 strain (AID 165);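 note: 0% = growth equal to vehicle treated cultures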; conditions: S. cerevisiae cln2 rad14 strain, at 50.0 µM, active compounds read high
Summary of the method: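 Relative to vehicle controls, growth inhibition of compound-treated cln2 rad14 yeast was recorded.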

[5] = NCI Yeast Anticancer Drug Screen. Data for the bub3 strain (AID 167); conditions: S. cerevisiae bub3 mutant strain, at 50.0 µM, active compounds read high
Summary of the method: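 Screening used yeast with an engineered genetic alteration affecting cell cycle control. Compound-exposed cultures were compared with vehicle cultures, and reduced growth was taken as inhibition.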

[6] = NCI Yeast Anticancer Drug Screen. Data for the mlh1 rad18 strain (AID 175); conditions: S. cerevisiae mlh1 rad18 strain growth inhibition; at 50.0 µM; active compounds read high
Summary of the method: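 Test agents were incubated with a yeast strain of defined genotype (DNA damage repair defect). Inhibition of growth was derived by comparison with vehicle-exposed cultures.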

Measured: growth inhibition

O=C1/C(=C/c2ccco2)N=C2Sc3c(nc[nH]c3=O)N12
inactive: [1] 2.4% | [2] -19.2% | [3] 6.55% | [4] -3.65% | [5] 9.5% | [6] 16.6%

O=S(=O)(Nc1ccc(Cl)cc1)c1ccc(F)cc1
inactive: [1] -9.45% | [2] -15.8% | [3] -11.6% | [4] 11.9% | [5] -29.1% | [6] 3.95%

O=C(Cl)c1ccc2c(c1)C(=O)NC2=O
inactive: [1] -6.55% | [2] -12.1% | [3] -19.4% | [4] 8.95% | [5] -5.95% | [6] -16.4%

CCOC(=O)CC1=Nc2ccccc2SC1
inactive: [1] -28.4% | [2] -31.2% | [3] -14.8% | [4] -12.8% | [5] -22.6% | [6] -28.6%

COc1ccc(CCn2nnc3ccccc3c2=O)cc1OC
inactive: [1] -4.1% | [2] -33.1% | [3] -10.1% | [4] 16.6% | [5] -28.4% | [6] -11.5%

CN(C)CCC(=O)c1ccc(C(=O)CCN(C)C)cc1
inactive: [1] -0.4% | [2] 25.6% | [3] -17.1% | [4] -14.8% | [5] -16.2% | [6] -21.2%

O=c1[nH]c2cc(Cl)ccc2nc1/C(=N\O)C(O)c1cccc([N+](=O)[O-])c1 (stereo unspecified)
inactive: [1] 6.7% | [2] -9.55% | [3] -7.75% | [4] 11.9% | [5] -5.1% | [6] -13.2%

CCOC(O)C(F)(F)F (stereo unspecified)
inactive: [1] 9.2% | [2] -0.7% | [3] 10.6% | [4] 15.8% | [5] 0.45% | [6] 13.2%

CCOC(=O)C(CN)c1ccccc1 (stereo unspecified)
inactive: [1] -9.15% | [2] -9.5% | [3] 8.1% | [4] -32.9% | [5] -1.25% | [6] 3.6%

COc1ccc(C2=NC(=O)OC2(C)C)cc1
inactive: [1] -6.95% | [2] -20.2% | [3] -5.7% | [4] -11% | [5] -8.6% | [6] -10.2%

CCCC(=O)Nc1cc(C(=O)N2C[C@@H]3C[C@]34C2=CC(=O)c2[nH]cc(C)c24)n(COC)c1
inactive: [1] 26.5% | [2] 10.5% | [3] 30.6% | [4] 10.1% | [5] 8.9% | [6] 47.4%

CC(=O)N(CN1C(=O)CCC1C(=O)O)c1ccccc1 (stereo unspecified)
inactive: [1] 20.1% | [2] -0.55% | [3] -8.5% | [4] 1.55% | [5] 0.7% | [6] -31.3%

COC1/C=C/OC2(C)Oc3c(C)c(O)c4c(O)c(c(/C=N/N5CCN(Cc6cccc(C(F)(F)F)c6)CC5)c(O)c4c3C2=O)NC(=O)C(C)=C/C=C/C(C)C(O)C(C)C(O)C(C)C(OC(C)=O)C1C (stereo unspecified)
inactive: [1] 11.7% | [2] 30.7% | [3] 35.3% | [4] 27.2% | [5] 11.8% | [6] 43.1%

CCc1cc2c(Nc3ccccc3)c3c(nc2s1)CCCC3
inactive: [1] -15.3% | [2] -25.8% | [3] -8.75% | [4] 11.5% | [5] 16.4% | [6] -33.5%

CCS(=O)CCC(N)C(=O)O (stereo unspecified)
inactive: [1] -9.7% | [2] -20.1% | [3] 1.65% | [4] -19.6% | [5] 5.7% | [6] -3.6%

O=C(O)C1C(C2c3ccc(O)cc3Oc3cc(O)ccc32)C2(Cl)C(Cl)=C(Cl)C1(Cl)C2(Cl)Cl (stereo unspecified)
inactive: [4] 69.2%
active: [1] 95.3% | [2] 94.4% | [3] 96.8% | [5] 81.6% | [6] 95.3%

N#Cc1nnn(-c2ccccc2)n1
inactive: [1] 24.2% | [2] 13.5% | [3] 2.9% | [4] -15.7% | [5] 4% | [6] 22.5%

CC(=O)c1cccc(NC(=O)Oc2ccc(Cl)cc2Cl)c1
inactive: [1] 4.55% | [2] 17.9% | [3] 3.25% | [4] 1% | [5] 11.3% | [6] 4.3%

CNC(=O)OCc1c(COC(=O)NC)c(C)n(-c2ccccc2)c1C
inactive: [1] 7.75% | [2] -14.1% | [3] -24.2% | [4] -0.35% | [5] -3.95% | [6] -24%

O=C1ON=C2C3CC4CC12CC1(C3)C(=O)ON=C41
inactive: [1] -3.05% | [2] -6.45% | [3] -3.8% | [4] -1.9% | [5] -12.1% | [6] -19.8%

Cc1ccc(C(=O)/C=C/c2ccco2)cc1
inactive: [1] 49% | [2] 33.6% | [3] 46% | [4] 33.5% | [5] 34.5% | [6] 61.3%

OCC1=CCCCC1
inactive: [1] 6.95% | [2] 1.85% | [3] -6.65% | [4] 12.7% | [5] -14.5% | [6] 0.25%

[O-][n+]1ccncc1Cl
inactive: [1] -1.15% | [2] -0.65% | [3] -2.75% | [4] 0.55% | [5] 18.6% | [6] 7.05%

COc1ccc(-c2ccccc2)cc1NC(C)=O
inactive: [1] 9.8% | [2] 15.2% | [3] 6.75% | [4] 20.9% | [5] 14% | [6] 16.5%

CC(=O)NC(C)C#N (stereo unspecified)
inactive: [1] -15.4% | [2] -14.1% | [3] -0.2% | [4] -4% | [5] -8.7% | [6] 5.55%

COc1ccccc1NC(=O)c1nc2ccc([N+](=O)[O-])cc2nc1C
inactive: [1] 21.4% | [2] 19.1% | [3] 1.65% | [4] 15.4% | [5] 33.9% | [6] 20.4%

COc1ccc(OC)c2c3c([nH]c12)C(=O)Nc1nc(N)nc(N)c1C3
inactive: [1] 42.9% | [2] 19.9% | [3] 30.4% | [4] 21.8% | [5] 31.9% | [6] 40.5%

CCOP(=O)(OCC)C(C)(CC)NC1=NC(C(F)(F)F)(C(F)(F)F)NC(=O)N1 (stereo unspecified)
inactive: [1] -2.2% | [2] -10.2% | [3] -3.3% | [4] 1% | [5] -0.5% | [6] -0.15%

c1cc(C[S+]2CCCC2)ccc1C[S+]1CCCC1
inactive: [1] -17.9% | [2] -30.9% | [3] -32% | [4] -21.1% | [5] -12.4% | [6] -22.3%

CC(C)C(=O)NCc1ccccc1Sc1ccccc1CNC(=O)C(C)C
inactive: [1] -13.8% | [2] 6.1% | [3] -18.5% | [4] -10% | [5] 1.4% | [6] -0.7%

CCC(CC)C(O)CCCN(C)C (stereo unspecified)
inactive: [1] 33.6% | [2] 21.8% | [3] 31.2% | [4] 12.8% | [5] 1.65% | [6] 24.1%

O=C(O)/C=C\C(=O)Nc1ccc(S(=O)(=O)Nc2nccs2)cc1
inactive: [1] -0.8% | [2] -3.45% | [3] -15.2% | [4] 2.6% | [5] 1.6% | [6] -10.1%

Cc1ccc2[nH]c3c(ncc4[nH]c5ccccc5c43)c2c1
inactive: [1] 59.3% | [2] 44.1% | [3] 62.8% | [4] 52.1% | [5] 62.9% | [6] 62%

O=C(C[n+]1ccncc1)c1cccc([N+](=O)[O-])c1
inactive: [1] 0.5% | [2] -1.95% | [3] 9.15% | [4] 8.35% | [5] 7.65% | [6] 27.4%

c1ccc2c(c1)C1c3ccccc3C2C2OC12 (stereo unspecified)
inactive: [1] 14.2% | [2] 1.5% | [3] -4% | [4] -2.9% | [5] -10.1% | [6] 34.4%

COc1cccc(CCNC(=O)Cc2ccccc2CCO)c1
inactive: [1] -5.8% | [2] -7.8% | [3] -46.8% | [4] 9.35% | [5] -37.9% | [6] -53.8%

C=CCC(C)C(=O)NNC(=O)C(C)CC=C (stereo unspecified)
inactive: [1] -11.8% | [2] -9.15% | [3] -1.85% | [4] -13.3% | [5] -12.2% | [6] 11.8%

CC(=O)OCC1CC=CCC1C (stereo unspecified)
inactive: [1] 5.35% | [2] -15.7% | [3] -10.2% | [4] 1.75% | [5] 2.75% | [6] 1.5%

c1ccc(-c2ccc(-c3ccccc3)c(-c3ccc4c(c3)CCC4)c2-c2ccccc2)cc1
inactive: [1] 14.1% | [2] 13.3% | [3] 7.25% | [4] 13.9% | [5] -3.85% | [6] 21.8%

O=C(NC1C2CC3CC(C2)CC1C3)c1cc(/C=C/c2ccccc2)[nH]c(=S)n1 (stereo unspecified)
inactive: [1] 15.1% | [2] 2.35% | [3] 13.1% | [4] 12.2% | [5] -2.25% | [6] 14.3%

CC12CCC(C(=O)n3c1nc1ccccc13)C(C)(C)O2 (stereo unspecified)
inactive: [1] 8.15% | [2] -6.85% | [3] -7.45% | [4] 4% | [5] 4.25% | [6] -12.3%
